{"source": "the supplement of paper PMC8728848", "binders": {"B1": {"name": "Awp3 (Candida glabrata), B4UN32 (protein)", "chain": "MISFVTLLAILGLLSISWADQTVRSVAGDQRVTDPVIVGDNSILDYYGGSNYDFSNNFEIGRGTLYIGKESYFSSFQSAPTDVPNSFHLLIKNTNNLQNNGQFIIENIKRHANQCSNSSIQVFPINFQNDGEFEIISGGVEGRCCLPTSVIAPQNFLNNGKFYYKVLTDTGSIYSGSCMQNVDIGASTTTTVNNNLWEFTGSINAQINGAVSGAAQINLDGSNMFVNANTFSGQVVNLINGGSFLQTSDPLSNIVVINGLGTSDTGVTSIAVKGKGKSFTYNPSSGIVKLTTVEGKTYAYQIGCGYNTKKFITNNDSGASYESADNFFVLTYSEPYSPQTCQLENSSIFSSNFISTSTSSSSSSSSASSLPSSMSSSLPSSLSSSLSSSLSSSMSSSMSSLFIIPPPYTTTRSSGSSIIDTEIVSFYSTTDSPGHTITGTTTTTLYGPHTHSSVSTPSSSSESSTTSNSSIESSSLPHTSVSSTPESSITPSSNTISSSPTSDFSSVQSSSIMESSSVVASSSVINSSSIVDSSSSSASSLPSSMSSSLSSSMSSSLPSSMSSSLSSSLSSSLSSSMSSSMSSLFIIPPPYTTTRSSGSSIIDTEIVSFYSTTDSPGHTITGTTTTTLYGPHTHSSVSTPSSSSESSTTSNSSIESSSLPHTSVSSTPESSITPSSNTISSSPTSDFSSVQSSSIMESSSVVASSSVINSSSIVDSSSSSASSLPSSMPSSLPSSMSSSLSSSMSSSLSSSLSSSLSSSMSSSMSSLFIIPPPYTTTRSSGSSIIDTEIVSFYSTTDSPGHTITGTTTTTLYGPHTHSSVSTPSSSSESSTTSNSSIESSSLPHTSVSSTPESSITPSSNTISSSPTSDFSSVQSSSIMESSSVVASSSATQSSSVINSSSIVDSSSSSASSLPSSMPSSLPSSLSSSLSSSLSSSMSSSMSSLFIIPPPYTTTRSSGSSIIDTEIVSFYSTTDSPGHTITGTTTTTLYESSIYSSSSSTIQESELSNTSRTTMTSNSSVSISSTSSRSSFSNTKSSTIVISQSASLPDSKTDIILSTSSNIGYSSRSLLSDLGTSISDSDIHHSVLHSTESYSSNESGTNPFTSIASLSNFIPESSSHTSTALGSENSVISSDILTTMSHPVATNSGDKPTTPKRSEQVSTTMTSSGPTPDTSSFDTDGMSAYSRPEFTTNSLEVNKSSTSQLGNNKQTFSNLQLESTRPHSENEVDNNTRLLQSIQQSSTYGTNNVNPLSPTGSISIPLTEDGQGDNNNWNSPATNDLCTQISFNLTATTITVTDRITITDSIHDISSEVITSYIYQTIVDQKTVTQTVDGKSLANKMSSIPKPSSRSLIQPQPPVAIELQEGAASTSRVSLVSLFISIILVLL"}}, "assay_in_all_cases": "glycan array binding signal (z-score within array); higher = stronger binding", "conditions_in_all_cases": "glycan notation: IUPAC condensed, linker removed", "key": {"[1]": {"target": "Fuc(a1-2)Gal(b1-3)GalNAc(b1-3)Gal(a1-4)Gal(b1-4)Glc", "how_it_was_run": "(§1)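 From the Consortium for Functional Glycomics database, 3228 arrays were curated, keeping only those whose protein sequence was available. Binding is given as a within-array Z-score averaged across arrays sharing a protein sequence and across linkers. Negative Z-scores can be read as non-binding.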"}, "[2]": {"target": "Fuc(a1-2)Gal(b1-3)GlcNAc(b1-2)Man(a1-3)[Fuc(a1-2)Gal(b1-3)GlcNAc(b1-2)Man(a1-6)]Man(b1-4)GlcNAc(b1-4)[Fuc(a1-6)]GlcNAc", "how_it_was_run": "as §1"}, "[3]": {"target": "Fuc(a1-2)Gal(b1-4)GlcNAc(b1-2)[Fuc(a1-2)Gal(b1-4)GlcNAc(b1-4)]Man(a1-3)[Fuc(a1-2)Gal(b1-4)GlcNAc(b1-2)Man(a1-6)]Man(b1-4)GlcNAc(b1-4)GlcNAc", "how_it_was_run": "as §1"}, "[4]": {"target": "Fuc(a1-2)Gal(b1-4)[Fuc(a1-3)]GlcNAc(b1-2)Man(a1-3)[Fuc(a1-2)Gal(b1-4)[Fuc(a1-3)]GlcNAc(b1-2)Man(a1-6)]Man(b1-4)GlcNAc(b1-4)[Fuc(a1-6)]GlcNAc", "how_it_was_run": "as §1"}, "[5]": {"target": "Fuc(a1-2)Gal(b1-4)[Fuc(a1-3)]GlcNAc(b1-3)Gal(b1-4)[Fuc(a1-3)]GlcNAc(b1-3)Gal(b1-4)[Fuc(a1-3)]GlcNAc", "how_it_was_run": "as §1"}, "[6]": {"target": "Fuc(a1-2)Gal(b1-4)[Fuc(a1-3)]GlcNAc(b1-3)[Neu5Ac(a2-6)Gal(b1-4)GlcNAc(b1-6)]Gal(b1-4)Glc", "how_it_was_run": "as §1"}, "[7]": {"target": "Fuc(a1-2)[Gal(a1-3)]Gal(b1-4)GlcNAc(b1-2)Man(a1-3)[Fuc(a1-2)[Gal(a1-3)]Gal(b1-4)GlcNAc(b1-2)Man(a1-6)]Man(b1-4)GlcNAc(b1-4)GlcNAc", "how_it_was_run": "as §1"}, "[8]": {"target": "Fuc(a1-2)[GalNAc(a1-3)]Gal(b1-3)GalNAc(b1-3)Gal(a1-4)Gal(b1-4)Glc", "how_it_was_run": "as §1"}, "[9]": {"target": "Fuc(a1-2)[GalNAc(a1-4)]Gal(b1-4)GlcNAc", "how_it_was_run": "as §1"}, "[10]": {"target": "Fuc(a1-3)[Gal(b1-4)]GlcNAc(b1-6)GalNAc", "how_it_was_run": "as §1"}, "Gal(a1-4)GlcNAc": {"target": "Gal(a1-4)GlcNAc", "how_it_was_run": "as §1"}, "[11]": {"target": "Gal(b1-3)GlcNAc(a1-6)Gal(b1-4)GlcNAc", "how_it_was_run": "as §1"}, "[12]": {"target": "Gal(b1-3)GlcNAc(b1-2)Man(a1-3)[Gal(b1-3)GlcNAc(b1-2)Man(a1-6)]Man(b1-4)GlcNAc(b1-4)GlcNAc", "how_it_was_run": "as §1"}, "[13]": {"target": "Gal(b1-3)GlcNAc(b1-3)Gal(b1-4)GlcNAc(b1-6)[Gal(b1-3)GlcNAc(b1-3)]Gal(b1-4)Glc", "how_it_was_run": "as §1"}, "[14]": {"target": "Gal(b1-3)GlcNAc(b1-3)Gal(b1-4)[Fuc(a1-3)]GlcNAc(b1-6)[Gal(b1-3)GlcNAc(b1-3)]Gal(b1-4)Glc", "how_it_was_run": "as §1"}, "[15]": {"target": "Gal(b1-4)GlcNAc(b1-2)Man(a1-3)[Gal(b1-4)GlcNAc(b1-2)Man(a1-6)][GlcNAc(b1-4)]Man(b1-4)GlcNAc(b1-4)[Fuc(a1-6)]GlcNAc", "how_it_was_run": "as §1"}, "[16]": {"target": "Gal(b1-4)GlcNAc(b1-2)Man(a1-3)[Man(a1-6)]Man(b1-4)GlcNAc(b1-4)GlcNAc", "how_it_was_run": "as §1"}, "[17]": {"target": "Gal(b1-4)GlcNAc(b1-2)Man(a1-6)[GlcNAc(b1-2)Man(a1-3)]Man(b1-4)GlcNAc(b1-4)GlcNAc", "how_it_was_run": "as §1"}, "[18]": {"target": "Gal(b1-4)GlcNAc(b1-2)[Gal(b1-4)GlcNAc(b1-4)]Man(a1-3)[Gal(b1-4)GlcNAc(b1-2)[Gal(b1-4)GlcNAc(b1-6)]Man(a1-6)]Man(b1-4)GlcNAc(b1-4)GlcNAc", "how_it_was_run": "as §1"}, "[19]": {"target": "Gal(b1-4)GlcNAc(b1-3)Gal(b1-4)GlcNAc(b1-2)[Gal(b1-4)GlcNAc(b1-3)Gal(b1-4)GlcNAc(b1-6)]Man(a1-6)[Gal(b1-4)GlcNAc(b1-3)Gal(b1-4)GlcNAc(b1-2)Man(a1-3)]Man(b1-4)GlcNAc(b1-4)[Fuc(a1-6)]GlcNAc", "how_it_was_run": "as §1"}, "[20]": {"target": "Gal(b1-4)GlcNAc(b1-3)Gal(b1-4)GlcNAc(b1-3)Gal(b1-4)GlcNAc(b1-2)[Gal(b1-4)GlcNAc(b1-3)Gal(b1-4)GlcNAc(b1-3)Gal(b1-4)GlcNAc(b1-6)]Man(a1-6)[Gal(b1-4)GlcNAc(b1-3)Gal(b1-4)GlcNAc(b1-3)Gal(b1-4)GlcNAc(b1-2)Man(a1-3)]Man(b1-4)GlcNAc(b1-4)[Fuc(a1-6)]GlcNAc", "how_it_was_run": "as §1"}, "[21]": {"target": "Gal(b1-4)GlcNAc(b1-3)Gal(b1-4)GlcNAc(b1-3)Gal(b1-4)GlcNAc(b1-3)Gal(b1-4)GlcNAc(b1-3)Gal(b1-4)GlcNAc(b1-2)Man(a1-3)[Gal(b1-4)GlcNAc(b1-3)Gal(b1-4)GlcNAc(b1-3)Gal(b1-4)GlcNAc(b1-3)Gal(b1-4)GlcNAc(b1-3)Gal(b1-4)GlcNAc(b1-2)Man(a1-6)]Man(b1-4)GlcNAc(b1-4)[Fuc(a1-6)]GlcNAc", "how_it_was_run": "as §1"}, "[22]": {"target": "Gal(b1-4)GlcNAc(b1-3)Gal(b1-4)GlcNAc(b1-3)Gal(b1-4)GlcNAc(b1-3)Gal(b1-4)GlcNAc(b1-3)Gal(b1-4)GlcNAc(b1-2)[Gal(b1-4)GlcNAc(b1-3)Gal(b1-4)GlcNAc(b1-3)Gal(b1-4)GlcNAc(b1-3)Gal(b1-4)GlcNAc(b1-3)Gal(b1-4)GlcNAc(b1-6)]Man(a1-6)[Gal(b1-4)GlcNAc(b1-3)Gal(b1-4)GlcNAc(b1-3)Gal(b1-4)GlcNAc(b1-3)Gal(b1-4)GlcNAc(b1-3)Gal(b1-4)GlcNAc(b1-2)Man(a1-3)]Man(b1-4)GlcNAc(b1-4)[Fuc(a1-6)]GlcNAc", "how_it_was_run": "as §1"}, "[23]": {"target": "Gal(b1-4)GlcNAc(b1-3)Gal(b1-4)GlcNAc(b1-3)GalNAc", "how_it_was_run": "as §1"}, "[24]": {"target": "Gal(b1-4)GlcNAc(b1-3)Gal(b1-4)GlcNAc(b1-6)[Gal(b1-3)]GalNAc", "how_it_was_run": "as §1"}, "[25]": {"target": "Gal(b1-4)GlcNAc(b1-3)Gal(b1-4)[Fuc(a1-3)]GlcNAc(b1-3)Gal(b1-4)[Fuc(a1-3)]GlcNAc", "how_it_was_run": "as §1"}, "[26]": {"target": "Gal(b1-4)GlcNAc(b1-3)GalNAc", "how_it_was_run": "as §1"}, "[27]": {"target": "Gal(b1-4)GlcNAc(b1-3)[Fuc(a1-3)GlcNAc(b1-6)]Gal(b1-4)Glc", "how_it_was_run": "as §1"}, "Gal3S(b1-4)Glc": {"target": "Gal3S(b1-4)Glc", "how_it_was_run": "as §1"}, "Gal4S6S(b1-4)GlcNAc": {"target": "Gal4S6S(b1-4)GlcNAc", "how_it_was_run": "as §1"}}, "note": "The sample as a whole holds a higher share of the strongest signals than the screen did.", "data": [{"binder": "B1", "values": [{"measurement": "glycan array binding signal (z-score)", "setting": "[1]", "value": 2.34}, {"measurement": "glycan array binding signal (z-score)", "setting": "[2]", "value": 1.49}, {"measurement": "glycan array binding signal (z-score)", "setting": "[3]", "value": 3.23}, {"measurement": "glycan array binding signal (z-score)", "setting": "[4]", "value": -0.693}, {"measurement": "glycan array binding signal (z-score)", "setting": "[5]", "value": 1.19}, {"measurement": "glycan array binding signal (z-score)", "setting": "[6]", "value": -1.1}, {"measurement": "glycan array binding signal (z-score)", "setting": "[7]", "value": 2.45}, {"measurement": "glycan array binding signal (z-score)", "setting": "[8]", "value": 2.28}, {"measurement": "glycan array binding signal (z-score)", "setting": "[9]", "value": -0.218}, {"measurement": "glycan array binding signal (z-score)", "setting": "[10]", "value": 0.39}, {"measurement": "glycan array binding signal (z-score)", "setting": "Gal(a1-4)GlcNAc", "value": 2.25}, {"measurement": "glycan array binding signal (z-score)", "setting": "[11]", "value": 0.259}, {"measurement": "glycan array binding signal (z-score)", "setting": "[12]", "value": 2.55}, {"measurement": "glycan array binding signal (z-score)", "setting": "[13]", "value": 1.3}, {"measurement": "glycan array binding signal (z-score)", "setting": "[14]", "value": 2.48}, {"measurement": "glycan array binding signal (z-score)", "setting": "[15]", "value": 1.4}, {"measurement": "glycan array binding signal (z-score)", "setting": "[16]", "value": -0.338}, {"measurement": "glycan array binding signal (z-score)", "setting": "[17]", "value": 0.07}, {"measurement": "glycan array binding signal (z-score)", "setting": "[18]", "value": -0.258}, {"measurement": "glycan array binding signal (z-score)", "setting": "[19]", "value": -1.19}, {"measurement": "glycan array binding signal (z-score)", "setting": "[20]", "value": 1.96}, {"measurement": "glycan array binding signal (z-score)", "setting": "[21]", "value": 0.113}, {"measurement": "glycan array binding signal (z-score)", "setting": "[22]", "value": -0.313}, {"measurement": "glycan array binding signal (z-score)", "setting": "[23]", "value": 1.03}, {"measurement": "glycan array binding signal (z-score)", "setting": "[24]", "value": -0.292}, {"measurement": "glycan array binding signal (z-score)", "setting": "[25]", "value": 0.452}, {"measurement": "glycan array binding signal (z-score)", "setting": "[26]", "value": -0.074}, {"measurement": "glycan array binding signal (z-score)", "setting": "[27]", "value": -0.665}, {"measurement": "glycan array binding signal (z-score)", "setting": "Gal3S(b1-4)Glc", "value": -0.288}, {"measurement": "glycan array binding signal (z-score)", "setting": "Gal4S6S(b1-4)GlcNAc", "value": 0.372}]}]}
